# Experimental data reported in PubChem BioAssay (EPA / NIEHS).
# Calls of active or inactive are those of the source. The calls were made as follows: active = hit-call score of the fitted dose curve at least 0.9, where 1 is the maximum; inactive = score below 0.9.
# How the values were obtained:
# [1] = read-out: Tissue Factor, F3 (gene 2152); assay: BSK_CASM3C_TissueFactor: BioMAP Diversity Plus: CASM3C Assay for Tissue Factor Biomarker Activity (AID 2283052); conditions: primary human coronary artery smooth muscle cells; actives raise or lower the signal;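 also: cell surface tissue factor protein level read by ELISA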
# [2] = read-out: Interferon-gamma inducible Protein 10 (IP10), CXCL10 (gene 3627); assay: BSK_hDFCGF_IP10: BioMAP Diversity Plus: hDFCGF Assay for Interferon-gamma inducible Protein 10 (IP10) Biomarker Activity (AID 2283053); conditions: primary human foreskin fibroblasts; actives raise or lower the signal
# Summary of the method: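 IP-10 levels, quantified by ELISA, are taken from human foreskin fibroblast cultures 24 h after chemical treatment, with DMSO serving as negative control and baseline for bidirectional analysis.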
# [3] = read-out: Urokinase-type plasminogen activator receptor (uPAR), PLAUR (gene 5329); assay: BSK_CASM3C_uPAR: BioMAP Diversity Plus: CASM3C Assay for Urokinase-type plasminogen activator receptor (uPAR) Biomarker Activity (AID 2283054); conditions: primary human coronary artery smooth muscle cells; actives raise or lower the signal;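 also: cell-surface uPAR protein level quantified by ELISA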
# [4] = read-out: Vascular cell adhesion molecule 1 (VCAM1), VCAM1 (gene 7412); assay: BSK_CASM3C_VCAM1: BioMAP Diversity Plus: CASM3C Assay for Vascular cell adhesion molecule 1 (VCAM1) Biomarker Activity (AID 2283055); conditions: primary human coronary artery smooth muscle cells; actives raise or lower the signal;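 also: VCAM-1 protein level quantified by ELISA on the cells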
# [5] = read-out: Collagen III, COL3A1 (gene 1281); assay: BSK_hDFCGF_CollagenIII: BioMAP Diversity Plus: hDFCGF Assay for Collagen III Biomarker Activity (AID 2283056); conditions: primary human foreskin fibroblasts; actives raise or lower the signal
# Summary of the method: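 ELISA readout of Collagen III in human dermal (foreskin) fibroblasts, taken 24 h post-treatment. Gain or loss relative to DMSO vehicle fitted in both directions.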
# [6] = read-out: Epidermal growth factor receptor (EGFR), EGFR (gene 1956); assay: BSK_hDFCGF_EGFR: BioMAP Diversity Plus: hDFCGF Assay for Epidermal growth factor receptor (EGFR) Biomarker Activity (AID 2283057); conditions: primary human foreskin fibroblasts; actives raise or lower the signal
# Summary of the method: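 Measured by ELISA: EGFR levels on primary human foreskin fibroblasts 24 h after chemical treatment, analysed relative to DMSO with bidirectional fitting.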
# [7] = read-out: Interleukin-8 (IL8), CXCL8 (gene 3576); assay: BSK_hDFCGF_IL8: BioMAP Diversity Plus: hDFCGF Assay for Interleukin-8 (IL8) Biomarker Activity (AID 2283058); conditions: primary human foreskin fibroblasts; actives raise or lower the signal
# Summary of the method: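 IL-8 levels read by ELISA at 24 hours after dosing human skin fibroblast cultures. Parallel SRB staining assessed overt cytotoxicity, and gain or loss of signal was fitted against DMSO control.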
# [8] = BSK_hDFCGF_Proliferation: Cell Proliferation Assessment in the BioMAP Diversity Plus: hDFCGF Assay (AID 2283059); conditions: primary human foreskin fibroblasts;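 also: curves fitted for both rise and fall of signal versus DMSO baseline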
# Summary of the method: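 This proliferation readout used SRB total-protein staining of human foreskin fibroblasts […], normalized to DMSO with bidirectional curve fitting.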
# [9] = read-out: Macrophage colony-stimulating factor (MCSF), CSF1 (gene 1435); assay: BSK_hDFCGF_MCSF: BioMAP Diversity Plus: hDFCGF Assay for Macrophage colony-stimulating factor (MCSF) Biomarker Activity (AID 2283060); conditions: primary human foreskin fibroblasts; actives raise or lower the signal
# Summary of the method: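 M-CSF levels read by ELISA at 24 h post-dosing in human skin fibroblasts. Parallel cultures stained with SRB assessed cytotoxicity at the same time point; response fitted in both directions against the DMSO baseline.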
# [10] = BSK_hDFCGF_SRB: Viability Assessment in the BioMAP Diversity Plus: hDFCGF Assay (AID 2283061); conditions: primary human foreskin fibroblasts;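 also: cells exposed to compound for 24 h before the read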
# Summary of the method: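 Viability was read as total protein: after 10% TCA fixation, wells were stained with 0.1% sulforhodamine B and read at 560 nm. Primary human foreskin fibroblasts were dosed for 24 h, with bidirectional fitting versus DMSO.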
SMILES,outcome [1],outcome [2],outcome [3],AC50 [4],AC50 [5],outcome [6],AC50 [7],AC50 [8],AC50 [9],AC50 [10],AC50 [2],AC50 [3],outcome [5],outcome [7],outcome [9],outcome [4],outcome [10],outcome [8],AC50 [6]
COC(=O)N(OC)c1ccccc1COc1ccn(-c2ccc(Cl)cc2)n1,inactive,inactive,inactive,11.7 µM (active),0.8 µM (active),inactive,5.63 µM (active),1.84 µM (active),20 µM (active),13.4 µM (active),–,–,–,–,–,–,–,–,–
CS/C(C)=N/OC(=O)N(C)SN(C)C(=O)O/N=C(\C)SC,inactive,–,–,30.8 µM (active),–,inactive,–,3.73 µM (active),–,11.7 µM (active),8.62 µM (active),31.5 µM (active),inactive,inactive,inactive,–,–,–,–
Cc1ccc(-c2c(Cl)nc(C#N)n2S(=O)(=O)N(C)C)cc1,inactive,–,inactive,–,13.9 µM (active),inactive,–,17 µM (active),14.3 µM (active),14.5 µM (active),6.3 µM (active),–,–,inactive,–,inactive,–,–,–
COP(=S)(OC)Oc1nc(Cl)c(Cl)cc1Cl,inactive,–,inactive,–,20 µM (active),inactive,–,28.2 µM (active),30 µM (active),–,25.4 µM (active),–,–,inactive,–,inactive,inactive,–,–
COP(N)(=O)SC (centres undefined),inactive,inactive,inactive,–,–,inactive,–,–,–,–,–,–,inactive,inactive,inactive,inactive,inactive,inactive,–
O=C(Nc1ccccc1)Nc1ccnc(Cl)c1,inactive,inactive,inactive,–,–,–,–,–,–,–,–,–,inactive,inactive,inactive,inactive,inactive,inactive,0.148 µM (active)
Cc1c(F)c(F)c(COC(=O)C2C(/C=C(\Cl)C(F)(F)F)C2(C)C)c(F)c1F (centres undefined),inactive,inactive,inactive,–,–,inactive,–,10.8 µM (active),3.03 µM (active),–,–,–,inactive,inactive,–,inactive,inactive,–,–
C=CC1(C)OC(=O)N(c2cc(Cl)cc(Cl)c2)C1=O (centres undefined),inactive,inactive,inactive,–,–,inactive,–,–,–,–,–,–,inactive,inactive,inactive,inactive,inactive,inactive,–
CC(C)Oc1cc(-n2nc(C(C)(C)C)oc2=O)c(Cl)cc1Cl,inactive,–,inactive,–,–,inactive,–,29.5 µM (active),15.2 µM (active),28.6 µM (active),29.8 µM (active),–,inactive,inactive,–,inactive,–,–,–
COC(=O)c1ccccc1C(=O)OC,inactive,inactive,inactive,–,–,inactive,–,–,–,–,–,–,inactive,inactive,inactive,inactive,inactive,inactive,–
OC(c1ccc(Cl)cc1)(c1cncnc1)c1ccccc1Cl (centres undefined),inactive,inactive,inactive,–,–,inactive,–,20 µM (active),–,–,–,–,inactive,inactive,inactive,inactive,inactive,–,–
C=CCC1=C(C)[C@@H](OC(=O)[C@@H]2[C@@H](C=C(C)C)C2(C)C)CC1=O,inactive,–,inactive,–,30.9 µM (active),–,–,33.1 µM (active),32.2 µM (active),34.9 µM (active),32.6 µM (active),–,–,–,–,inactive,–,–,32.4 µM (active)
Oc1ccccc1-c1ccccc1,inactive,inactive,inactive,–,–,inactive,–,–,–,–,–,–,inactive,inactive,inactive,inactive,inactive,inactive,–
COc1cnc(OC)n2nc(NS(=O)(=O)c3c(OCC(F)F)cccc3C(F)(F)F)nc12,inactive,inactive,inactive,–,–,inactive,–,–,–,–,–,–,inactive,inactive,inactive,inactive,inactive,inactive,–
CCON=C(CC)C1=C(O)CC(c2c(C)cc(C)cc2C)CC1=O (centres undefined),inactive,inactive,inactive,–,–,inactive,–,–,–,–,–,–,inactive,inactive,inactive,inactive,inactive,inactive,–
CCOc1cc(Oc2ccc(C(F)(F)F)cc2Cl)ccc1[N+](=O)[O-],inactive,–,inactive,–,12.9 µM (active),–,–,10.6 µM (active),6.77 µM (active),–,6.48 µM (active),–,–,inactive,–,inactive,inactive,–,14.2 µM (active)
Cc1cc(Cl)ccc1OCC(=O)O,inactive,inactive,inactive,–,–,inactive,–,–,–,–,–,–,inactive,inactive,inactive,inactive,inactive,inactive,–
CNC(=O)ON=CC(C)(C)SC,inactive,–,–,–,–,inactive,–,–,–,–,5.4 µM (active),0.148 µM (active),inactive,inactive,inactive,inactive,inactive,inactive,–
O=C(O)c1nc(Cl)ccc1Cl,inactive,inactive,inactive,–,–,inactive,–,–,–,–,–,–,inactive,inactive,inactive,inactive,inactive,inactive,–
CCOC(=O)C(Cl)Cc1cc(-n2nc(C)n(C(F)F)c2=O)c(F)cc1Cl (centres undefined),inactive,inactive,inactive,–,–,inactive,–,–,–,–,–,–,inactive,inactive,inactive,inactive,inactive,inactive,–
CC1COC(Cn2cncn2)(c2ccc(Oc3ccc(Cl)cc3)cc2Cl)O1 (centres undefined),inactive,–,inactive,–,28.1 µM (active),–,34.5 µM (active),25 µM (active),32.2 µM (active),32.5 µM (active),37.9 µM (active),–,–,–,–,inactive,–,–,8.04 µM (active)
N#Cc1nn(-c2c(Cl)cc(C(F)(F)F)cc2Cl)c(N)c1S(=O)C(F)(F)F (centres undefined),inactive,–,inactive,23.6 µM (active),–,–,–,–,–,–,2.24 µM (active),–,inactive,inactive,inactive,–,inactive,inactive,1.71 µM (active)
CC(C)C1(C)N=C(c2nc3ccccc3cc2C(=O)O)NC1=O (centres undefined),inactive,inactive,inactive,–,–,inactive,–,–,–,–,–,–,inactive,inactive,inactive,inactive,inactive,inactive,–
CN(C)C(=S)SSC(=S)N(C)C,inactive,–,inactive,11.5 µM (active),6.36 µM (active),–,7.67 µM (active),2.76 µM (active),4.39 µM (active),4.96 µM (active),2.74 µM (active),–,–,–,–,–,–,–,5.9 µM (active)
CC(C)(C)c1ccc(CSc2cnn(C(C)(C)C)c(=O)c2Cl)cc1,inactive,inactive,inactive,–,12.9 µM (active),inactive,–,4.68 µM (active),7.69 µM (active),–,–,–,–,inactive,–,inactive,inactive,–,–
CCOC(=O)CC(SP(=S)(OC)OC)C(=O)OCC (centres undefined),inactive,inactive,inactive,–,–,inactive,–,–,–,–,–,–,inactive,inactive,inactive,inactive,inactive,inactive,–
CNC(=S)S,inactive,–,inactive,–,–,inactive,–,20 µM (active),–,–,20 µM (active),–,inactive,inactive,inactive,inactive,inactive,–,–
